Assay results published in the supplement of paper PMC8387472.

Key:
Settings in all cases: mESC; 2uM; 72 h treatment, harvest day 5
[1] = compound: CNc1ccc([N+](=O)[O-])c(Nc2ccc3[nH]ncc3c2)n1; assay: fraction of microhomology deletions among edited reads; higher = more MH deletions
[2] = compound: O=c1cc(N2CCOCC2)oc2c(-c3ccc4c(c3)OCCO4)csc12; assay: fraction of edited reads among all mapped reads; higher = more Cas9 editing
[3] = compound: S=c1[nH]cnc2nc[nH]c12 [Mercaptopurine (6-MP)]; assay: as above
[4] = compound: S=c1nc[nH]c2nc[nH]c12 [6-Mercaptopurine (6-MP) Monohydrate]; assay: as above
[5] = compound: CC(=O)O/N=C1\C(=O)N(Cc2cc(Cl)ccc2Cl)c2ccc(Cl)cc21; assay: fraction of microhomology deletions among edited reads; higher = more MH deletions
[6] = compound: CC(C)(C#N)c1ccc(N2C(=O)OCc3cnc4ccc(-c5cnc6ccccc6c5)cc4c32)cc1; assay: as above
[7] = compound: CCCCOc1c(C(=O)c2c(F)cc(C)cc2F)c[nH]c2nncc1-2; assay: as above
[8] = compound: CCN1CCN(CC(=O)Nc2ccc(-c3cccc4c(=O)cc(N5CCOCC5)oc34)c3sc4ccccc4c23)CC1; assay: as above
[9] = compound: CCc1c2c(nc3ccc(OC(=O)N4CCC(N5CCCCC5)CC4)cc13)-c1cc3c(c(=O)n1C2)COC(=O)[C@]3(O)CC [Irinotecan HCl Trihydrate]; assay: as above
[10] = compound: CCn1c(=O)c(-c2ccc(Cl)cc2Cl)cc2cnc(Nc3ccc(N4CCNCC4)c(F)c3)nc21; assay: as above

Row | Target | fraction of microhomology deletions among edited reads [1] | fraction of edited reads among all mapped reads [2] | fraction of edited reads among all mapped reads [3] | fraction of edited reads among all mapped reads [4] | fraction of microhomology deletions among edited reads [5] | fraction of microhomology deletions among edited reads [6] | fraction of microhomology deletions among edited reads [7] | fraction of microhomology deletions among edited reads [8] | fraction of microhomology deletions among edited reads [9] | fraction of microhomology deletions among edited reads [10]
1 | 23.0 AGAACAAAGCGCTCATATAACGATATGGGGGGTTATGGGGGGTTGAATTGCTTCAGCACGA | 0.88 |  |  |  |  |  |  |  |  | 
2 | 44.0 (DMSO control at this site: 1-bp insertion 0.181, MH deletion 0.512, edited 0.123) ACACATACCTTCTTCGAGGCAGCCAGCATGATGAGACAGGTCTCCCACAAACACATCGTGT | 0.506 | 0.091 | 0.173 | 0.13 | 0.553 | 0.526 | 0.528 | 0.637 | 0.469 | 0.547
3 | 34.0 (DMSO control at this site: 1-bp insertion 0.184, MH deletion 0.385, edited 0.103) ATTATAGGACCCTGAGGGAGCAGAGATGTGGGAATGGGGGCCGAGCCAATTGTGATGTAAG | 0.524 | 0.0512 | 0.114 | 0.0949 | 0.51 | 0.538 | 0.496 | 0.585 | 0.527 | 0.53
4 | 41.0 (DMSO control at this site: 1-bp insertion 0.022, MH deletion 0.754, edited 0.115) AAAGAGACAGCAGGTATGAATCCATCTTCCTGACCCTTGGGACCAGCCGGGGCAGTGAAGC | 0.742 | 0.0713 | 0.161 | 0.116 | 0.745 | 0.754 | 0.717 | 0.792 | 0.729 | 0.738
5 | 22.0 (DMSO control at this site: 1-bp insertion 0.573, MH deletion 0.229, edited 0.045) CTGATGGTTGAAGGATTTAGCCGGGGTCCTAGACGCCGGGGTCCTAGACGAAAGGGCCACG | 0.117 | 0.0255 | 0.0686 | 0.0558 | 0.159 | 0.162 | 0.122 | 0.296 | 0.125 | 0.168
6 | 30.0 (DMSO control at this site: 1-bp insertion 0.074, MH deletion 0.67, edited 0.142) GAGCTGGCATGAGTATTTGTGCCACATGGCTCCCACATGGCTCCACATGCAAGTTTGAAAC | 0.699 | 0.0819 | 0.165 | 0.115 | 0.699 | 0.725 | 0.723 | 0.761 | 0.727 | 0.708
7 | 1.0 (DMSO control at this site: 1-bp insertion 0.521, MH deletion 0.323, edited 0.141) GTGTCACAGTGCACGAGTGACGGGATAATGTGCTGACAGGTAATTGATAGGCTTCCAACTT | 0.218 | 0.0814 | 0.187 |  | 0.293 | 0.269 | 0.238 | 0.461 | 0.246 | 0.293
8 | 2.0 (DMSO control at this site: 1-bp insertion 0.364, MH deletion 0.356, edited 0.125) GGTGCCCCCGAGACCTACGCGAACCGAAATCGATGTCCGGTGCGCAAGCAGGGCTGGCGTC | 0.345 | 0.0694 | 0.166 | 0.112 | 0.422 | 0.343 | 0.375 | 0.513 | 0.414 | 0.384
9 | 8.0 GCATGCGTGTTTTGGGACAATGTAGTATACATTTGGGAGGCTCTCAGCTTTTCCCAATAAA |  |  |  | 0.017 | 0.107 | 0.0584 | 0.0574 |  |  | 
10 | 21.0 CGATTGAGAGTCAAACGGGCCAGAAAACTCCGGGAACGGGCCAGAAAACTCCGGGGCATGG | 0.197 | 0.0627 | 0.169 | 0.117 | 0.191 | 0.163 | 0.144 | 0.276 | 0.188 | 
11 | 5.0 (DMSO control at this site: 1-bp insertion 0.214, MH deletion 0.567, edited 0.105) CGCTGACCCGAGACCTACGCGAACCGAAATCGGCGACCGGTGCGCAAGCAGGGCTGGCGTC | 0.552 | 0.0695 | 0.151 | 0.0997 | 0.593 | 0.605 | 0.588 | 0.705 | 0.563 | 0.617
12 | 26.0 (DMSO control at this site: 1-bp insertion 0.518, MH deletion 0.262, edited 0.026) AGGGCGCGCCCCACGCACTCTGCGGCAAGTCCCTCTGCGGCAAGTCCTCGGCCCGGAAGAC | 0.256 | 0.0106 | 0.04 | 0.0282 | 0.289 | 0.324 | 0.27 | 0.54 | 0.29 | 0.331
13 | 35.0 (DMSO control at this site: 1-bp insertion 0.01, MH deletion 0.72, edited 0.098) CCACTTTTAGAGAGGGTGAAAATCATCAGTTATCATCAGGGCAACAAATTGCTTTCTCCTA | 0.732 | 0.0645 | 0.127 | 0.0862 | 0.754 | 0.761 | 0.781 | 0.788 | 0.732 | 0.729
14 | 28.0 (DMSO control at this site: 1-bp insertion 0.035, MH deletion 0.77, edited 0.142) TGGTTCTTCCTTTGTAGAGAGTGTTCATCTGGGAATCTGGGACTTGGATGAGACAATCATT | 0.774 | 0.0926 | 0.18 | 0.117 | 0.789 | 0.793 | 0.767 | 0.818 | 0.763 | 0.774
15 | 31.0 (DMSO control at this site: 1-bp insertion 0.315, MH deletion 0.329, edited 0.026) ACCTCCACAGGCTGGGTGGCCCGGAGGCTGGGCGGCCCGGAGGCTGGGCTGGGCGAGTATC | 0.405 | 0.0134 | 0.0491 | 0.0301 | 0.32 | 0.349 | 0.458 | 0.276 | 0.519 | 0.5
16 | 3.0 (DMSO control at this site: 1-bp insertion 0.109, MH deletion 0.149, edited 0.09) TGCTAGCGCCCCCACAAAGCGGACCAGCCAGCACTATAGGGAATAAGGCCAACTTGCACCC | 0.188 | 0.0464 | 0.123 | 0.0926 | 0.225 | 0.161 | 0.199 | 0.266 | 0.222 | 0.226
17 | 25.0 (DMSO control at this site: 1-bp insertion 0.017, MH deletion 0.774, edited 0.143) GGGCCTGAATGGTGTGGACATCTACTCGCTGGTGAGCTGGTGACTGAAAACATTCAGTGGC | 0.778 | 0.105 | 0.193 | 0.126 | 0.806 | 0.772 | 0.766 | 0.787 | 0.759 | 0.783
18 | 33.0 (DMSO control at this site: 1-bp insertion 0.008, MH deletion 0.771, edited 0.112) CATTAAGAGCAGCTGCCGGCCCCCAAGTGGACAGAGCTGGCCCTGCTGATTCAACAGTGCA | 0.727 | 0.0578 | 0.144 | 0.0975 | 0.714 | 0.71 | 0.717 | 0.76 | 0.741 | 0.716
19 | 17.0 (DMSO control at this site: 1-bp insertion 0.112, MH deletion 0.348, edited 0.058) CCATAGCGCGATAAATATGACGGCTCATCCTGTATGACGGCTCATCCTGTATCAACTGTCC | 0.402 | 0.037 | 0.0873 | 0.069 | 0.396 | 0.391 | 0.416 | 0.509 | 0.411 | 0.358
